Compound activity: PubChem BioAssay, The Scripps Research Institute Molecular Screening Center
Sampled rows, rich in hits. Any-hit rate of the full collection: about 3.4%.
GPR151 ag: activators of human GPR151, primary screen, cell-based, PathHunter beta-arrestin, luminescence | 650,000 compounds, 1% hits | PathHunter beta-arrestin GPR151 cells | G-protein coupled receptor 151 (Homo sapiens), Q8TDV0 | activation, % at 11.2 µM; in the data active = activation above about 4.9%
MITF inh: MITF inhibitors, primary screen, biochemical, AlphaScreen, human | AlphaScreen MITF homodimerization, bead proximity signal | inhibition, % at 2.6 µM | 650,000 compounds, 0.91% hits | AID 1259374, 2018; in the data active = inhibition above about 50%
Target sequence (O75030 whole entry, looked up): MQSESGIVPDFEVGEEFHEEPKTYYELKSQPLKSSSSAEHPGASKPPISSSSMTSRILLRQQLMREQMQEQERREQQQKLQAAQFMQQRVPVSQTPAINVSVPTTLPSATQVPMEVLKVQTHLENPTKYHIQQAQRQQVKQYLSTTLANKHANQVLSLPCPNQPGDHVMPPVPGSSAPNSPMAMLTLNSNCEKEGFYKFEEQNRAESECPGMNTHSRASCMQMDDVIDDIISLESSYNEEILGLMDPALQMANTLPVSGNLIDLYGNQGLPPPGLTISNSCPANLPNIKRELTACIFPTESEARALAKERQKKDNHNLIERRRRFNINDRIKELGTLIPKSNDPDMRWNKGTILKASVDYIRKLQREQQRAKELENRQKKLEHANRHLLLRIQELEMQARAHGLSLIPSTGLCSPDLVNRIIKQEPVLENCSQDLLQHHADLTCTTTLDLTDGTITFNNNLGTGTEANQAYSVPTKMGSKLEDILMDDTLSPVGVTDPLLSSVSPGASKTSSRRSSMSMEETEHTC
TEAD-YAP inh: TEAD-YAP interaction inhibition, primary screen, TEAD-YAP interaction inhibitor project, luminescence, HEK-TIYL cells; TEAD-Gal4/YAP UAS-luciferase luminescence; inhibition, % at 9.12 µM; 640,000 compounds, 1.4% hits; AID 1259422, 2018; in the data active = inhibition above about 32%
FBW7 act: FBW7 E3 ligase activators, primary screen, biochemical, AlphaScreen, human; AlphaScreen FBW7–phospho-cyclin E peptide binding, activator screen; normalized activity (activation), % at 26.1 µM; AID 1259310, 2017; 650,000 compounds, 0.13% hits; F-box/WD repeat-containing protein 7 (Homo sapiens), Q969H0; in the data active = normalized activity above about 1.9%;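 note: purified mutant Fbw7 with reduced substrate affinity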
MITF confirm: MITF inhibitors, retest of hits, confirmation, biochemical, AlphaScreen, triplicate. shares compounds with MITF inh. inhibition, % at 2.6 µM. AID 1259372, 2018. AlphaScreen MITF homodimerization, biotin/His-MITF beads. 4,700 compounds, 16% hits;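 active = inhibition above a cutoff derived from the DMSO control wells, cut at about 28% in these data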;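 note: inhibitors lower the bead chemiluminescence by keeping MITF from dimerizing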
AS interf DR: AlphaScreen optical interference compounds, dose response, counter-screen, biochemical, HTS | IC50, µM | AlphaScreen optical interference counterscreen, cell-free | AID 1259373, 2018 | 480 compounds, 6% hits | shares compounds with MITF inh; call rule not given here
AlphaScreen intf2: AlphaScreen optical interference compounds, counter-screen for MITF inhibitor project, biochemical, triplicate | inhibition, % at 2.6 µM | 4,700 compounds, 7.6% hits | shares compounds with MITF inh | LysRS AlphaScreen counterscreen, signal interference;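 active = inhibition above a cutoff derived from the DMSO control wells, cut at about 30% in these data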
Large screens that a line does not name were inactive (follow-up assays come after a bar, where shown); ! = not confirmed by another sample.

O=C(c1cccc(F)c1)N1CCN(Cc2ccccc2Br)CC1	MITF inh 57 | MITF confirm inactive | AlphaScreen intf2 inactive
COc1ccc(Cl)cc1/C=C1/C(=O)ON=C1C	none
COc1ccccc1OCC#CCn1ccnc1	MITF inh 63 | MITF confirm inactive | AlphaScreen intf2 inactive
Nc1ccc(NC(=O)c2ccc(C(=O)Nc3ccc(N)cc3N)cc2)c(N)c1	none
COc1ccc(S(=O)(=O)N(CC(=O)NC2CC3CCC2C3)c2ccc(C)cc2)cc1OC (stereo unspecified)	none
CC1CCCCN1C(=O)c1ccc(Oc2cnccn2)cc1 (stereo unspecified)	MITF inh 75 | MITF confirm inactive | AlphaScreen intf2 inactive
O=C1c2ccccc2C(=O)N1Cc1cccnc1	none
CC1CCN(C(=O)N2c3ccccc3Sc3ccccc32)CC1	none
Cc1cnc(Nc2ncccn2)nc1Nc1ccc(N2CCOCC2)cc1	none
COc1ccccc1CN1CCC(C(=O)N2CCN(Cc3ccccc3)CC2)CC1	MITF inh 52 | MITF confirm inactive | AlphaScreen intf2 inactive
O=C(NCc1nnc(SCC(=O)N2N=C(c3cccs3)CC2c2ccc(F)cc2)n1-c1ccccc1)c1cccc(F)c1 (stereo unspecified)	none
CSc1ccccc1NC(=O)CN(C)C(C)C(=O)NCc1ccc2c(c1)OCO2 (stereo unspecified)	MITF inh 88 | MITF confirm inactive | AlphaScreen intf2 inactive
c1csc(Cn2nnnc2CN2CCN(C3CCCC3)CC2)c1	none
COCCNC(=O)C1CCN(Cc2cc(OC)ccc2OC)CC1	none
Cc1cc(OCCCON2C(=O)CCC2=O)ccc1[N+](=O)[O-]	none
CC(=O)Nc1ccc(N2C(=O)c3ccccc3C2(O)Cc2ccccc2)cc1 (stereo unspecified)	MITF inh 55 | MITF confirm 33 | AS interf DR inactive | AlphaScreen intf2 inactive
COc1cc(CN2CCN(Cc3ccc(F)cc3)CC2)cc2c1OCO2	MITF inh 76 | MITF confirm inactive | AlphaScreen intf2 inactive
COc1ccc2c(CNCCCc3ccccc3)c(C(=O)O)n(Cc3ccccc3F)c2c1	none
C=CCc1cccc(C=Nc2ccc3c(c2)nc(CO)n3C)c1O	none
COc1ccc(C(=O)NCC(=O)OCc2cccc(F)c2)cc1	none
COc1cc2nc(Nc3ccc(N4CCOCC4)cc3)nc(Nc3ccccc3)c2cc1OC	none
COc1ccc(C(=O)OCCCC(=O)c2ccc(F)cc2)c(OC)c1	none
COc1ccc(Cl)cc1C(=O)NNC(=O)COc1ccc2c(C)cc(=O)oc2c1	MITF inh 64.3 | MITF confirm inactive | AlphaScreen intf2 inactive
O=C(C1CCC(Nc2nccc(-c3ccc4nc(C5CC5)[nH]c(=O)c4c3)n2)CC1)N1CCCC1 (stereo unspecified)	MITF inh 59!, FBW7 act 2.6! | MITF confirm 63 | AS interf DR inactive | AlphaScreen intf2 inactive
Fc1cccc(CN2CCN(Cc3cccnc3)CC2)c1	MITF inh 85 | MITF confirm inactive | AlphaScreen intf2 inactive
CC1CN(C(c2ccc(F)cc2)c2sc3ncnn3c2O)CC(C)O1 (stereo unspecified)	none
CCOCCCNCC(=O)Nc1ccccc1N1CCOCC1	MITF inh 51 | MITF confirm inactive | AlphaScreen intf2 inactive
COc1cccc(C(=O)N2c3ccccc3NC(=O)CC2C)c1 (stereo unspecified)	none
C/C(=N\N1CCOCC1)c1ccc(-n2ccnc2)cc1	MITF inh 76.5 | MITF confirm inactive | AlphaScreen intf2 inactive
COc1ccc(OCC2c3cc(OC)c(OC)cc3CCN2C(=O)/C=C/c2cc(OC)c(OC)c(OC)c2)cc1 (stereo unspecified)	none
O=C1CCCN1CCCNc1nc(NCCCN2CCCC2=O)c2ncn(CCN3CCCC3=O)c2n1	none
CC(=O)Nc1ccc(OS(=O)(=O)c2ccccc2[N+](=O)[O-])cc1	MITF inh 56 | MITF confirm inactive | AlphaScreen intf2 inactive
N#Cc1c(NC(=O)CCc2ccccc2)sc2c1CCCCCC2	none
O=C(Nc1ccc2[nH]ncc2c1)[C@H]1CCCN1C(=O)C(O)c1ccc(Cl)cc1 (stereo partly specified)	none
OC(CNc1ccncc1)COc1ccc(OCC(O)CNc2ccncc2)cc1 (stereo unspecified)	none
C=Cn1ccnc1P(c1ccccc1)c1nccn1C=C	MITF inh 104 | MITF confirm 110 | AlphaScreen intf2 100
CCN(CC)C(=S)NC(=O)/C=C/c1ccco1	MITF inh 52 | MITF confirm 73 | AS interf DR inactive | AlphaScreen intf2 inactive
O=C(Nc1ccc(N2CCCN(C(=O)C3CC3)CC2)cc1)c1ccc(-n2cccc2)cc1	TEAD-YAP inh 33
Clc1ccc(CN2CCN(C3CCCCC3)CC2)cc1	MITF inh 67 | MITF confirm inactive | AlphaScreen intf2 inactive
Cc1occc1C(=O)N/N=C/C1CC=CCC1 (stereo unspecified)	MITF inh 81.3 | MITF confirm inactive | AlphaScreen intf2 inactive
O=[N+]([O-])c1ccc(N2CCCc3ccccc32)c([N+](=O)[O-])c1	MITF inh 61.5 | MITF confirm 46.6 | AlphaScreen intf2 40.5
O=C(COC(=O)C1CCC(=O)N1)Nc1ccccc1Br (stereo unspecified)	MITF inh 53 | MITF confirm inactive | AlphaScreen intf2 inactive
CCc1ccc(CN2CCN(Cc3cc(OC)c(OC)cc3OC)CC2)cc1	MITF inh 63 | MITF confirm inactive | AlphaScreen intf2 inactive
O=C(NNC(=S)NCC1CCCO1)c1ccccn1 (stereo unspecified)	MITF inh 117.8 | MITF confirm 116.3 | AlphaScreen intf2 100.3
COc1ccc(CN2CCN(Cc3ccc(Cl)cc3)CC2)c2ccccc12	MITF inh 82.5 | MITF confirm inactive | AlphaScreen intf2 inactive
CN(C)CC(C)(C)CNC(=O)C1CCN(Cc2cccc(Br)c2)CC1	MITF inh 57.5 | MITF confirm inactive | AlphaScreen intf2 inactive
CCc1c(C)sc(NC(=O)COc2ccccc2)c1C(N)=O	none
O=S1(=O)N=C(NNS(=O)(=O)c2ccccc2)c2ccccc21	none
CCC(=O)Oc1ccc2c(C)c(CC)c(=O)oc2c1	none
CC1(C(=O)N/N=C/c2cccnc2)CC1(Cl)Cl (stereo unspecified)	MITF inh 59.5 | MITF confirm inactive | AlphaScreen intf2 inactive
Cc1ccc(NC(=O)CN2CCC(C(=O)NCc3cccs3)CC2)cc1	MITF inh 113.8 | MITF confirm inactive | AlphaScreen intf2 inactive
Nc1ncc(Cc2ccc(SC(F)F)cc2)s1	none
CC(OC(=O)c1ccco1)C(=O)NCc1ccccc1 (stereo unspecified)	none
O=C(/C=C/c1ccco1)NCCCCNC(=O)/C=C/c1ccco1	MITF inh 57 | MITF confirm 71 | AS interf DR inactive | AlphaScreen intf2 inactive
c1ccc(OCCOCCN2CCNCC2)cc1	none
CCN(CC)CCCNCc1c(F)cccc1Cl	MITF inh 57 | MITF confirm inactive | AlphaScreen intf2 inactive
O=C(/C=C/c1ccco1)NC(=S)Nc1cc(C(=O)O)ccc1Cl	MITF inh 63.4 | MITF confirm 68.7 | AS interf DR inactive | AlphaScreen intf2 inactive
